Data: PubChem BioAssay AID652106 (National Center for Advancing Translational Sciences (NCATS), 2013)
The campaign covered roughly 370,000 compounds. About 500 (0.14%) were called active. Not shown: some 2% with an inconclusive outcome. Calls come from the whole dose curve; as a rule, active = well fitted activation curve with a large enough effect; inconclusive = small, poorly fitted or top-dose-only effect; inactive = no such curve, though single readings can be large or run the other way. The entries come from a sample that favours actives as a whole. A call without a number means that no potency is given here.

assay: qHTS of alpha-syn Inhibitors; details: Yeast expressing alpha-synuclein, BacTiter-Glo, 24 h; Potency: growth rescue; series mostly up to 46.1 µM; note: nearly all actives have a fitted effect of over 65% in size
How it was run: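 Rescue of yeast growth: cells expressing toxic alpha-synuclein, induced in galactose at OD600 0.02, incubated with compound 24 h at 30 C. ATP luminescence quantified growth; inhibitors of toxicity appear as activators.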
Potency is the fitted concentration of half-maximal effect.

Which Potency does the source give for `CNCCCOc1cc2nc(N3CCCN(C)CC3)nc(NC3CCN(C)CC3)c2cc1OC` here?
Its Potency is “inactive”.

With `Cc1ccc(-n2c(SCC(=O)c3ccccc3)nc3c([nH]c4ccccc43)c2=O)cc1` as the molecule, how does the Potency read?
Its Potency is “inactive”.

With `COc1c(C)c2c(c(O)c1C/C=C(\C)CCC(=O)O)C(=O)OC2` as the molecule, how does the Potency read?
Its Potency is 7.08 µM (active).

For `CCOC(=O)c1c(NC(=O)c2ccc(S(=O)(=O)N3CCCC(C)C3)cc2)sc2c1CCN(C(C)C)C2` (stereo not given), which Potency is on record?
The Potency was “inactive”.

For `Cc1ccc(-c2nnc3ccc(SCC(N)=O)nn23)cc1`, which Potency is on record?
The Potency was “inactive”.

For `CC(C)(C)C1CCC(NC(=O)c2cnn3c2NC(=C2CC2)C=C3C(F)F)CC1` (stereo not given), which Potency is on record?
The Potency was “inactive”.

Which Potency does the source give for `CCc1ccc(NC(=O)CN2CCSc3ccc(S(=O)(=O)N4CCCC4)cc32)cc1` here?
The Potency was “inactive”.

Which Potency does the source give for `O=C(c1ccc2c(=O)n(Cc3ccco3)c(=S)[nH]c2c1)N1CCCC1` here?
Its Potency is “inactive”.

Which Potency does the source give for `COc1cc2nc(N3CCCN(C)CC3)nc(NC(C)C)c2cc1OC` here?
Its Potency is “inactive”.

Which Potency does the source give for `CCC1(C)CC(=O)NC1=O` (stereo not given) here?
Its Potency is “inactive”.

Which Potency does the source give for `COc1cccc2c1C(=O)c1c(O)c3c(c(O)c1C2=O)CC(O)(C(C)=NNC(=O)c1ccc(Cl)c(Cl)c1)CC3OC1CC(N)C(O)C(C)O1` (stereo not given) here?
Its Potency is 28.2 µM (active).

Which Potency does the source give for `CC1=C(C(=O)Nc2ccccc2Cl)C(c2cccs2)n2ncnc2N1` (stereo not given) here?
The Potency was “inactive”.

With `COc1ccc(/C=C/c2ccccn2)cc1OC` as the molecule, how does the Potency read?
Its Potency is “inactive”.

Which Potency does the source give for `Nc1ncnc2c1c(I)cn2[C@@H]1C[C@H](N)[C@@H](O)[C@H]1O` here?
The Potency was “inactive”.

For `Cc1ccccc1NC(=O)Cn1c(=O)n(Cc2ccco2)c(=O)c2ccc(C(=O)NC3CCCC3)cc21`, which Potency is on record?
The Potency was “inactive”.

With `CCc1ccccc1NC(=O)c1cnn(-c2ccc(F)cc2)c1C1CCNCC1` as the molecule, how does the Potency read?
The Potency was “inactive”.

For `OCC(O)C(O)C(O)C(O)C=Nc1ccc(/C=C/c2ccnc3ccccc23)cc1` (stereo not given), which Potency is on record?
The Potency was “inactive”.

For `CC(C)CC1C(=O)N(Cc2cn(CC3CCCCC3)nn2)CCS(=O)(=O)N1Cc1ccc(-c2ccc(Cl)cc2)cc1` (stereo not given), which Potency is on record?
The Potency was 1.58 µM (active).

Which Potency does the source give for `COc1ccc(-c2c(-c3ccc(OC)cc3O)nc(C)nc2C(F)(F)F)cc1` here?
The Potency was “inactive”.

With `Cc1ccc(C)c2sc(NC(=O)c3ccc(S(=O)(=O)N4CCCC4)cc3)nc12` as the molecule, how does the Potency read?
Its Potency is “inactive”.

Which Potency does the source give for `Cc1c(CCO)sc[n+]1CC(=O)c1ccc2ccccc2c1` here?
Its Potency is “inactive”.

With `Cc1cccc(-c2nnc(SC(C)C(=O)Nc3ccccc3)n2C)c1` (stereo not given) as the molecule, how does the Potency read?
Its Potency is “inactive”.

With `COc1ccc(-c2[nH]ncc2CN(C)Cc2c(C)n[nH]c2C)c(OC)c1` as the molecule, how does the Potency read?
Its Potency is “inactive”.

Which Potency does the source give for `CCCCNC(=O)Cn1c(SCc2cccc(Cl)c2)nc2ccncc21` here?
Its Potency is “inactive”.

Which Potency does the source give for `O=C1COc2ccc(-c3csc(-c4ccc(Cl)cc4)n3)cc2N1` here?
Its Potency is “inactive”.

For `c1ccc(Cn2nnc3c(N4CCCCC4)ncnc32)cc1`, which Potency is on record?
The Potency was “inactive”.

Which Potency does the source give for `O=[N+]([O-])c1cc2ccccc2nc1-c1ccccc1` here?
Its Potency is “inactive”.

Which Potency does the source give for `COC(=O)C1=C(C(=O)OC)[C@@H]2N(Cc3ccccc3)c3ccccc3[C@@]23C[C@@H](C(=O)OC)N(S(=O)(=O)c2ccc(C(F)(F)F)cc2)C3=N1` here?
Its Potency is “inactive”.

With `O=C(Oc1ccc([N+](=O)[O-])cc1)c1ccc2ccccc2n1` as the molecule, how does the Potency read?
Its Potency is “inactive”.

With `N#Cc1ccc[n+](CC(=O)c2ccc(O)c(O)c2)c1` as the molecule, how does the Potency read?
The Potency was “inactive”.

Which Potency does the source give for `CCOC(=O)c1ccc(NC2=CC(c3ccc(OCC)cc3)N(c3ccc(C(=O)OCC)cc3)C2=O)cc1` (stereo not given) here?
The Potency was “inactive”.

Which Potency does the source give for `C/C=C/NNC(=O)Cc1ccc(OC)cc1` here?
Its Potency is “inactive”.

Which Potency does the source give for `CC(=O)/C(C)=N/O` here?
The Potency was “inactive”.

Which Potency does the source give for `CN(Cc1ccccc1)c1ccc(/C=C/c2ccnc3ccccc23)cc1` here?
Its Potency is “inactive”.

With `CCN1CCN(c2nc(Nc3cc(OC)ccc3OC)nc(Nc3cc(OC)ccc3OC)n2)CC1` as the molecule, how does the Potency read?
The Potency was “inactive”.

With `CCCCCCCNc1ccc(/C=C/c2ccnc3ccccc23)cc1` as the molecule, how does the Potency read?
The Potency was “inactive”.

For `COc1cc2nc(Cl)nc(NC3CC3)c2cc1OC`, which Potency is on record?
Its Potency is “inactive”.

Which Potency does the source give for `CCOc1ccccc1CNC(=O)Nc1cn(CC(C)C)c(=O)c2ccccc12` here?
The Potency was “inactive”.

Which Potency does the source give for `Cc1nn(-c2ccc(F)cc2)c(-n2cccc2)c1C(=O)N1CCN(c2ccccc2)CC1` here?
The Potency was “inactive”.

Which Potency does the source give for `COc1ccc(N2C(=O)CS(=O)(=O)C23C(=O)N(Cc2ccc(C)cc2)c2ccccc23)cc1Cl` (stereo not given) here?
Its Potency is “inactive”.

With `Oc1ccc(Cl)cc1C1C=C(c2ccc3c(c2)OCO3)NC(c2c(F)cccc2Cl)N1` (stereo not given) as the molecule, how does the Potency read?
Its Potency is “inactive”.

For `COc1ccc(CNc2nc(-c3ccc(Cl)cc3)nn2S(=O)(=O)c2ccc(C)cc2)cc1`, which Potency is on record?
Its Potency is “inactive”.

With `CCCCC(CCCC)c1ccc(C=Nc2ccc(/C=C/c3ccnc4ccccc34)cc2)cc1` as the molecule, how does the Potency read?
The Potency was “inactive”.

With `CCCCOc1ccc(C(=O)NO)cc1` as the molecule, how does the Potency read?
The Potency was “inactive”.

With `COc1ccc(C(C)(O)c2nc(-c3ccc(C)c(C)c3)cs2)cc1` (stereo not given) as the molecule, how does the Potency read?
Its Potency is 3.16 µM (active).

For `CCOC(=O)C(=Cc1ccccc1)C(=O)c1ccccc1`, which Potency is on record?
Its Potency is 14.1 µM (active).

For `COc1ccc(OC)c(NC(=O)COC(=O)Cc2ccsc2)c1`, which Potency is on record?
Its Potency is “inactive”.

With `Oc1ccc(Br)cc1C1C=C(c2ccc3c(c2)OCO3)NC(c2ccc(Cl)cc2)N1` (stereo not given) as the molecule, how does the Potency read?
Its Potency is “inactive”.

For `C=C1C=C(C(F)F)n2ncc(C(=O)NCCc3ccccc3OC)c2N1`, which Potency is on record?
Its Potency is “inactive”.

Which Potency does the source give for `COc1ccc(CCn2c3c(c(=O)[nH]c2=S)CN(C(C)C)CN3)cc1OC` here?
The Potency was “inactive”.

With `CN(C)Cc1cn(-c2ccccc2)nc1-c1ccccc1` as the molecule, how does the Potency read?
The Potency was “inactive”.

With `Cc1cccc(-n2ccnc2SCC(=O)Nc2cc(C(F)(F)F)ccc2Cl)c1` as the molecule, how does the Potency read?
Its Potency is “inactive”.

For `O=C(Nc1ccc(Cl)cc1)c1cnn2c1NC(=C1CC1)C=C2C(F)F`, which Potency is on record?
The Potency was “inactive”.

Which Potency does the source give for `CCCCCCC1(C)NC(c2ccc3c(c2)OCO3)=CC(c2ccccc2O)N1` (stereo not given) here?
The Potency was “inactive”.

For `CN(C)C1=C2C=CC=CC2/C(=C2/C=Cc3ccccc32)C=C1` (stereo not given), which Potency is on record?
The Potency was “inactive”.

Which Potency does the source give for `OCc1cnc(SCc2ccc(F)cc2)n1Cc1ccc(F)cc1` here?
The Potency was “inactive”.

Which Potency does the source give for `Cc1nn(C)c(Oc2ccc(Cl)cc2)c1C=O` here?
Its Potency is “inactive”.

For `Nc1ccc2nn(-c3ccc(Cl)cc3)nc2c1`, which Potency is on record?
Its Potency is “inactive”.

With `O=C(Nc1ccc([N+](=O)[O-])cc1)c1cnn2c1NC(=C1CC1)C=C2C(F)F` as the molecule, how does the Potency read?
Its Potency is “inactive”.

With `COc1ccc(C2Nc3ccc(NC(=O)COC(C)=O)cc3C(=O)N2Cc2ccccc2)cc1COc1ccc(NC(C)=O)cc1` (stereo not given) as the molecule, how does the Potency read?
Its Potency is “inactive”.
